Holding throughout (assay): NCI-60 one-dose screen, 48 h (100 = growth as untreated, 0 = no growth, -100 = all killed)
One assay has as its system SR leukemia. Conditions: 10 µM unless noted.
The next assay deals with RPMI-8226 leukemia. As to conditions: 10 µM unless noted.
The next assay deals with OVCAR-8 ovarian. As to conditions: 10 µM unless noted.
Another assay relates to OVCAR-5 ovarian. As to conditions: 10 µM unless noted.
A further assay has as its system OVCAR-4 ovarian. As to conditions: 10 µM.
A further assay concerns SK-OV-3 ovarian. As to conditions: 10 µM unless noted.
In another assay the test system is OVCAR-3 ovarian. As to conditions: 10 µM unless noted.
In another assay the test system is HS 578T breast. As to conditions: 10 µM unless noted.
Another assay concerns NCI/ADR-RES ovarian. Conditions: 10 µM unless noted.
The next assay concerns T-47D breast. As to conditions: 10 µM unless noted.
The next assay deals with MDA-MB-435 melanoma. As to conditions: 10 µM unless noted.
The next assay relates to SW-620 colon. Conditions: 10 µM unless noted.
The test system of the next assay is MCF7 breast. As to conditions: 10 µM unless noted.
The next assay relates to HCT-116 colon. Conditions: 10 µM unless noted.
Another assay has as its system KM12 colon. Conditions: 10 µM unless noted.
The next assay concerns BT-549 breast. As to conditions: 10 µM unless noted.
The next assay concerns HCC-2998 colon. Conditions: 10 µM unless noted.

Compounds without any hit were thinned out: in the full panel of roughly 83,000, 20% have a hit.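 In brief: 96-well plates, 48 h treatment, single concentration, percent growth endpoint.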 Unmarked numbers belong to inactive results. Activity calls are given as the source filed them. Rule for the calls: active = growth percent below 10; inactive = the rest.

In the case of `COc1ccc(C(=O)c2nccc3cc(OC)c(OC)cc23)cc1OC`, the growth in the assay with SR leukemia is 102%; with RPMI-8226 leukemia it was 133%; in the assay with OVCAR-8 ovarian it was 94.3%; in the assay on OVCAR-5 ovarian, 86.5%; in the assay with OVCAR-4 ovarian, 108%; with SK-OV-3 ovarian, 108%. Further, the growth with OVCAR-3 ovarian is 87.2%; with HS 578T breast, 98%; with NCI/ADR-RES ovarian, 83.9%; with T-47D breast, 79.4%; with MDA-MB-435 melanoma, 119%; with SW-620 colon it was 96%. The growth with MCF7 breast was 93.2%; in the assay with HCT-116 colon, 92.9%; with KM12 colon, 104%.
Consider `ClC1=C(Cl)C(Cl)=C(Cl)C1=Cc1ccccc1`, for which the growth in the assay with SR leukemia is 4.43% (active); in the assay with RPMI-8226 leukemia it was -22.7% (active); with OVCAR-8 ovarian, -18.9% (active); in the assay on OVCAR-5 ovarian, -60.9% (active); with OVCAR-4 ovarian it was -20.3% (active); in the assay with SK-OV-3 ovarian it was 38.8%. Further, the growth in the assay with HS 578T breast was 6.95% (active); with NCI/ADR-RES ovarian it was -26.5% (active); in the assay with T-47D breast, -26.4% (active); in the assay on BT-549 breast, -82.1% (active); in the assay with MDA-MB-435 melanoma it was -54% (active); with SW-620 colon, -56.2% (active). In addition, the growth in the assay on HCT-116 colon is -99% (active); in the assay on HCC-2998 colon it was -82.8% (active); with KM12 colon, -84.7% (active).
For the molecule `Nc1ccc(Cl)c([N+](=O)[O-])c1`, the growth was 90.1% in the assay on SR leukemia; 97.8% with RPMI-8226 leukemia; 101% with OVCAR-8 ovarian; 86% with OVCAR-5 ovarian; 97.4% in the assay on OVCAR-4 ovarian; 108% with SK-OV-3 ovarian. The growth was 110% with HS 578T breast; 105% in the assay on NCI/ADR-RES ovarian; 91.9% with T-47D breast; 95.1% in the assay with BT-549 breast; 95.1% in the assay on MDA-MB-435 melanoma; 104% in the assay with SW-620 colon. For the same molecule, the growth is 101% in the assay with MCF7 breast, 97.7% in the assay with HCT-116 colon, 94.4% in the assay on HCC-2998 colon and 96.1% with KM12 colon.
On to `CCCCN(CC)CC(CC)Nc1cc(OC)cc2cccnc12` (stereo not drawn), for which the growth in the assay with SR leukemia is 113%; with RPMI-8226 leukemia it was 105%; in the assay with OVCAR-8 ovarian, 103%; with OVCAR-5 ovarian, 103%; in the assay with OVCAR-4 ovarian it was 115%; in the assay with SK-OV-3 ovarian it was 127%. The growth in the assay on OVCAR-3 ovarian is 107%; in the assay on NCI/ADR-RES ovarian, 101%; in the assay on T-47D breast, 110%; in the assay with BT-549 breast it was 110%; in the assay with MDA-MB-435 melanoma, 102%; in the assay on SW-620 colon, 108%. Further, the growth in the assay with HCT-116 colon was 105%; with KM12 colon, 107%.
Regarding `CCCCCC1CCCCN1C(=O)OCCCC` (stereo not drawn), the growth was 108% with SR leukemia; 73.2% in the assay on RPMI-8226 leukemia; 106% in the assay with OVCAR-8 ovarian; 101% with OVCAR-5 ovarian; 103% in the assay with OVCAR-4 ovarian; 105% in the assay on SK-OV-3 ovarian. For the same molecule, the growth in the assay on OVCAR-3 ovarian was 104%; in the assay on HS 578T breast it was 122%; in the assay with NCI/ADR-RES ovarian, 91.8%; in the assay on T-47D breast, 99.1%; in the assay with MDA-MB-435 melanoma it was 105%; in the assay with SW-620 colon it was 111%. In addition, the growth with MCF7 breast is 96.7%; in the assay with HCT-116 colon it was 109%; in the assay on KM12 colon, 104%.
As for `CCN(CC)CCCNCc1cc(-c2ccccc2)nc2ccccc12`, the growth in the assay with SR leukemia is 4.37% (active); with RPMI-8226 leukemia, 20%; with OVCAR-8 ovarian it was 35.1%; in the assay on OVCAR-5 ovarian it was 109%; in the assay on OVCAR-4 ovarian, 56.3%; in the assay on SK-OV-3 ovarian, 92.4%. Further, the growth with OVCAR-3 ovarian is 35.7%; in the assay on NCI/ADR-RES ovarian, -32% (active); in the assay on T-47D breast, 53.4%; with BT-549 breast, 75.9%; with MDA-MB-435 melanoma it was 53.3%; with SW-620 colon it was 24.2%. Also, the growth was 35.7% in the assay on MCF7 breast, 7.25% (active) in the assay on HCT-116 colon, 101% in the assay with HCC-2998 colon and 82.6% in the assay with KM12 colon.
As for `O=C(O)CSCc1nnc2n(Cc3ccccc3)c(=O)c3c4c(sc3n12)CCCC4`, the growth is 75.6% with SR leukemia; 76.9% in the assay on RPMI-8226 leukemia; 92.6% in the assay with OVCAR-8 ovarian; 94.1% with OVCAR-5 ovarian; 95.6% in the assay with OVCAR-4 ovarian; 106% in the assay on SK-OV-3 ovarian. Besides, the growth with HS 578T breast was 99.1%; with NCI/ADR-RES ovarian, 96.6%; in the assay on T-47D breast it was 85%; in the assay on BT-549 breast it was 101%; in the assay on MDA-MB-435 melanoma, 112%; in the assay on SW-620 colon, 107%. For the same molecule, the growth in the assay with MCF7 breast is 110%; with HCT-116 colon it was 144%; in the assay on HCC-2998 colon, 98.1%; in the assay with KM12 colon, 109%.
As for `COc1cc(NN=C(c2ccc(O)cc2)c2ccc(O)cc2)c([N+](=O)[O-])cc1[N+](=O)[O-]`, the growth with SR leukemia is 50.6%; in the assay with RPMI-8226 leukemia, 81.5%; with OVCAR-8 ovarian it was -31.7% (active); in the assay on OVCAR-5 ovarian it was 24.1%; with OVCAR-4 ovarian, 88.9%; in the assay on SK-OV-3 ovarian it was 5.8% (active). Further, the growth is 60.9% with OVCAR-3 ovarian; 8.39% (active) in the assay on NCI/ADR-RES ovarian; -10.1% (active) in the assay on T-47D breast; 111% in the assay on BT-549 breast; 95.6% in the assay with MDA-MB-435 melanoma; 98.9% in the assay on SW-620 colon. In addition, the growth in the assay on MCF7 breast is 1.9% (active); in the assay on HCT-116 colon it was 1.31% (active); with HCC-2998 colon it was 2.63% (active).
In the case of `Cc1ccc(S(=O)(=O)Oc2ccc([N+](=O)[O-])cc2[N+](=O)[O-])cc1`, the growth with SR leukemia is 56.6%; in the assay on RPMI-8226 leukemia, 53.2%; in the assay with OVCAR-8 ovarian it was 78.8%; in the assay on OVCAR-5 ovarian it was 111%; in the assay with OVCAR-4 ovarian it was 63.6%; in the assay with SK-OV-3 ovarian, 119%. The growth is 107% with OVCAR-3 ovarian; 85.1% in the assay with NCI/ADR-RES ovarian; 94.5% in the assay on T-47D breast; -8.38% (active) with BT-549 breast; 25.2% in the assay on MDA-MB-435 melanoma; 18.4% in the assay on SW-620 colon. Also, the growth in the assay with MCF7 breast is 70.7%; in the assay with HCT-116 colon, 5.12% (active); in the assay on HCC-2998 colon it was 99.8%; in the assay on KM12 colon it was 102%.
With `CCOC(=O)C(C(C)=O)c1nc2sc3cc(Cl)c(Cl)cc3n2c(=O)c1C#N` (stereo not drawn), the growth was 105% with SR leukemia; 98.6% in the assay on RPMI-8226 leukemia; 92.8% in the assay on OVCAR-8 ovarian; 122% with OVCAR-5 ovarian; 94.5% in the assay with OVCAR-4 ovarian; 83.2% in the assay with SK-OV-3 ovarian. In addition, the growth with HS 578T breast was 114%; in the assay with NCI/ADR-RES ovarian it was 106%; with T-47D breast, 78%; in the assay on MDA-MB-435 melanoma it was 106%; in the assay with SW-620 colon, 116%; with MCF7 breast it was 65.4%. Moreover, the growth with HCT-116 colon is 101%; in the assay with HCC-2998 colon, 106%; in the assay on KM12 colon, 98.6%.

(Values after PubChem BioAssay (NCI).)
